According to PubChem BioAssay (NCI):
The panel holds about 79,000 compounds, 15% with a hit somewhere; the sample as a whole holds those more often. Activity calls are given as the source filed them. Rule as the data show it: active = growth inhibition above about 70%; inactive = the rest.

Experiments:
[1] = NCI Yeast Anticancer Drug Screen. Data for the rad52 strain (AID 147);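 also: 0% = growth of vehicle-treated control cultures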; conditions: S. cerevisiae rad52 mutant growth inhibition, active compounds read high
Method in brief: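 Read-out: growth inhibition versus vehicle-treated controls. Cells were a DNA repair-deficient yeast strain treated with compounds.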

[2] = NCI Yeast Anticancer Drug Screen. Data for the wt1 strain (AID 149);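 also: 0% = growth of vehicle-treated wt1 cultures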; conditions: S. cerevisiae wt1 strain (SPY 50644) growth inhibition, active compounds read high
Method in brief: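 wt1 yeast, compound-treated; % growth inhibition vs vehicle control.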

[3] = NCI Yeast Anticancer Drug Screen. Data for the rad50EPP+ strain (AID 151);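 also: 0% = growth of vehicle-treated control cultures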; conditions: S. cerevisiae rad50 mutant strain, active compounds read high
Method in brief: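 Growth inhibition read against vehicle controls in rad50EPP+ yeast, a strain altered in DNA damage repair, after compound exposure.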

[4] = NCI Yeast Anticancer Drug Screen. Data for the mgt1 strain (AID 153); conditions: S. cerevisiae mgt1 mutant growth inhibition, active compounds read high
Method in brief: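 mgt1 yeast grown with test compound; read-out is growth inhibition versus vehicle-treated cultures.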

[5] = NCI Yeast Anticancer Drug Screen. Data for the rad50 strain (AID 155);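 also: 0% = growth of vehicle-only cultures of the same strain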; conditions: S. cerevisiae rad50 strain growth inhibition, active compounds read high
Method in brief: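 Genetically altered yeast (DNA repair pathway); compound treatment; growth inhibition vs vehicle ctrl.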

[6] = NCI Yeast Anticancer Drug Screen. Data for the mec2-1 strain (AID 157); conditions: S. cerevisiae mec2-1 strain, active compounds read high
Method in brief: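 Yeast mec2-1 mutant treated with compound. Readout: growth inhibition vs vehicle controls.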

[7] = NCI Yeast Anticancer Drug Screen. Data for the rad14 strain (AID 159);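 also: 0% = growth of vehicle-treated control cultures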; conditions: S. cerevisiae rad14 strain growth inhibition, active compounds read high
Method in brief: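 Test compounds were applied to a repair-deficient yeast strain. Its growth was then compared with that of cultures given vehicle alone, and inhibition was expressed relative to those controls.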

[8] = NCI Yeast Anticancer Drug Screen. Data for the CLN2oe strain (AID 163);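 also: 0% = growth of vehicle-only control cultures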; conditions: S. cerevisiae CLN2oe strain, active compounds read high
Method in brief: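 Read-out: yeast growth inhibition, expressed relative to vehicle-only controls. The strain bears an engineered cell-cycle alteration.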

[9] = NCI Yeast Anticancer Drug Screen. Data for the cln2 rad14 strain (AID 165);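 also: 0% = growth equal to vehicle treated cultures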; conditions: S. cerevisiae cln2 rad14 strain, active compounds read high
Method in brief: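 cln2 rad14 yeast strain; compound exposure; growth inhibition read vs vehicle controls.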

[10] = NCI Yeast Anticancer Drug Screen. Data for the bub3 strain (AID 167); conditions: S. cerevisiae bub3 mutant strain, active compounds read high
Method in brief: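 Yeast carrying a defined mutation is treated with each compound, and growth is compared with that of vehicle-exposed cells to give inhibition.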

[11] = NCI Yeast Anticancer Drug Screen. Data for the wt2 strain (AID 169);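 also: 0% = growth of vehicle-treated yeast cultures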; conditions: S. cerevisiae wt2 strain growth inhibition, active compounds read high
Method in brief: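 Read-out: growth inhibition versus vehicle-treated control cultures after compound exposure of the yeast strain.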

[12] = NCI Yeast Anticancer Drug Screen. Data for the mlh1 strain (AID 171);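 also: 0% = growth of vehicle-treated control cultures of the same strain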; conditions: S. cerevisiae mlh1 strain growth inhibition, active compounds read high
Method in brief: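 Read-out: growth inhibition versus vehicle controls. Strain: engineered yeast with a defined DNA repair or cell cycle defect, compound-treated.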

[13] = NCI Yeast Anticancer Drug Screen. Data for the sgs1 strain (AID 173);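 also: 0% = growth of vehicle-only control cultures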; conditions: S. cerevisiae sgs1 mutant, active compounds read high
Method in brief: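 Read-out: yeast growth inhibition relative to vehicle controls, following compound exposure of a strain with a defined DNA repair/cell cycle alteration.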

[14] = NCI Yeast Anticancer Drug Screen. Data for the mlh1 rad18 strain (AID 175); conditions: S. cerevisiae mlh1 rad18 strain growth inhibition, active compounds read high
Method in brief: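 Yeast w/ defined DNA-repair lesions; compound exposure; growth vs vehicle controls → % inhibition.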

[15] = NCI Yeast Anticancer Drug Screen. Data for the rad18 strain (AID 177); conditions: S. cerevisiae rad18 mutant growth inhibition, active compounds read high
Method in brief: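 Readout: growth inhibition vs vehicle controls. Cells: genetically altered yeast strain, DNA repair defect.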

[16] = at 5.0 µM (retest, dose inferred, filed as 0.5)
[17] = at 50.0 µM (retest, dose inferred, filed as 5.0)

Measured: growth inhibition

O=C(Nc1ccccc1)C(=O)C(C(=O)c1ccccc1)C(c1ccccc1)c1ccccc1 (stereo not given)
inactive: [1]; at 1.2 µM 8% | [1]; at 3.7 µM 10% | [1]; at 11.0 µM 15% | [1]; at 33.0 µM 23% | [1]; at 100.0 µM 36% | [2]; at 1.2 µM 3% | [2]; at 3.7 µM 5% | [2]; at 11.0 µM 4% | [2]; at 33.0 µM 10% | [2]; at 100.0 µM 28% | [3]; at 1.2 µM 0% | [3]; at 3.7 µM 0% | [3]; at 11.0 µM 1% | [3]; at 33.0 µM 2% | [3]; at 100.0 µM -1% | [4]; at 1.2 µM 2% | [4]; at 3.7 µM 1% | [4]; at 11.0 µM 5% | [4]; at 33.0 µM 8% | [4]; at 100.0 µM 42% | [5]; at 1.2 µM 1% | [5]; at 3.7 µM -6% | [5]; [16] 11% | [5]; at 11.0 µM -3% | [5]; at 33.0 µM 26% | [5]; at 100.0 µM 37% | [6]; at 1.2 µM 8% | [6]; at 3.7 µM 7% | [6]; [16] -11% | [6]; at 11.0 µM 10% | [6]; at 33.0 µM 22% | [6]; at 50.0 µM 15.9% | [6]; at 100.0 µM 35% | [7]; at 1.2 µM 3% | [7]; at 3.7 µM 0% | [7]; at 11.0 µM 5% | [7]; at 33.0 µM 18% | [7]; at 100.0 µM 36% | [8]; at 1.2 µM 5% | [8]; at 3.7 µM 2% | [8]; at 11.0 µM 6% | [8]; at 33.0 µM 24% | [8]; at 100.0 µM 39% | [9]; [16] 5% | [9]; [17] 53% | [9]; at 50.0 µM 41.2% | [10]; at 1.2 µM 2% | [10]; at 3.7 µM 0% | [10]; [16] -2% | [10]; at 11.0 µM 3% | [10]; at 33.0 µM 9% | [10]; [17] 33% | [10]; at 50.0 µM 58.3% | [10]; at 100.0 µM 18% | [11]; at 1.2 µM 1% | [11]; at 3.7 µM 2% | [11]; at 11.0 µM 2% | [11]; at 33.0 µM 12% | [11]; at 100.0 µM 43% | [12]; at 1.2 µM 3% | [12]; at 3.7 µM 2% | [12]; at 11.0 µM 3% | [12]; at 33.0 µM 16% | [12]; at 100.0 µM 31% | [13]; at 1.2 µM 2% | [13]; at 3.7 µM 3% | [13]; at 11.0 µM 3% | [13]; at 33.0 µM 32% | [13]; at 100.0 µM 56% | [14]; [16] -13% | [15]; at 1.2 µM 7% | [15]; at 3.7 µM 10% | [15]; at 11.0 µM 22% | [15]; at 33.0 µM 41% | [15]; at 100.0 µM 47%
active: [5]; [17] 86% | [5]; at 50.0 µM 82.5% | [6]; [17] 78% | [14]; [17] 74% | [14]; at 50.0 µM 79.8%
